The supplement of paper PMC10849652
The full data set covers some 7,900 targets. This sample favours those with a hit. About 0.6% of all pairs of compound and target were hits.

Each target was assayed with COc1cc2ncnc(Nc3ccc(F)c(Cl)c3)c2cc1OCCCN1CCOCC1 [gefitinib] (assay: log2 fold change, soluble protein after heating vs DMSO (PISA); higher = thermal stabilisation; K562 cells, 10 uM, 30 min; active = over 0.2 and 3.5 SD of the protein, either way, in both replicates (recomputed)).
Outline: (§1)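 Quantification of soluble protein used TMTpro 16plex LC-MS/MS, with channel sums equalised. Samples were the supernatant after 21,000xg for 90 min of pooled aliquots from K562 cells (2×10^6 cells/mL) treated with 10 μM compound for 30 min, heated for 3 min over 48°C-58°C, and extracted in PBS with 0.5% NP-40 at 4°C. Values, from duplicates, describe thermal stability against control samples on a log2 fold-change scale.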

Sequence of UniProt Q00013 (Q00013 whole entry, looked up): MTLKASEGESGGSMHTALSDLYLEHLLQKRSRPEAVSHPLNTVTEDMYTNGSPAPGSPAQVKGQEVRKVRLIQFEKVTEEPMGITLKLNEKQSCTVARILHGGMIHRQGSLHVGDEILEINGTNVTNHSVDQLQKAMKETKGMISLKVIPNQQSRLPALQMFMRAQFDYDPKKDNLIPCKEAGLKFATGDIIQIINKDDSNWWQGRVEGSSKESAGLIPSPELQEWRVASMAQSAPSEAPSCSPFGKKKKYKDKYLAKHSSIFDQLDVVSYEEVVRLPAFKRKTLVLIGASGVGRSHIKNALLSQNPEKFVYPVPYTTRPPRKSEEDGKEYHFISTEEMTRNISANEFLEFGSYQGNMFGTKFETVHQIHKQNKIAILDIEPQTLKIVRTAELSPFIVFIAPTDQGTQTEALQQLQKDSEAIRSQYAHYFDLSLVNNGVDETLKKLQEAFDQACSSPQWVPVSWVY
Sequence of UniProt Q9UMY1 (Q9UMY1 whole entry, looked up): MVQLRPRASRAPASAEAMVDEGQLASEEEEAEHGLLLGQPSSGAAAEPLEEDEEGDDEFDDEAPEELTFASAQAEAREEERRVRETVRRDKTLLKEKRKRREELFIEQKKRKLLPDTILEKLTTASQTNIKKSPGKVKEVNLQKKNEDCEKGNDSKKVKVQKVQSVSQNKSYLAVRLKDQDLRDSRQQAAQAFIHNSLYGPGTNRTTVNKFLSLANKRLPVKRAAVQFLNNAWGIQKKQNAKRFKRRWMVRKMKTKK
Sequence of UniProt Q8TEM1 (Q8TEM1 whole entry, looked up): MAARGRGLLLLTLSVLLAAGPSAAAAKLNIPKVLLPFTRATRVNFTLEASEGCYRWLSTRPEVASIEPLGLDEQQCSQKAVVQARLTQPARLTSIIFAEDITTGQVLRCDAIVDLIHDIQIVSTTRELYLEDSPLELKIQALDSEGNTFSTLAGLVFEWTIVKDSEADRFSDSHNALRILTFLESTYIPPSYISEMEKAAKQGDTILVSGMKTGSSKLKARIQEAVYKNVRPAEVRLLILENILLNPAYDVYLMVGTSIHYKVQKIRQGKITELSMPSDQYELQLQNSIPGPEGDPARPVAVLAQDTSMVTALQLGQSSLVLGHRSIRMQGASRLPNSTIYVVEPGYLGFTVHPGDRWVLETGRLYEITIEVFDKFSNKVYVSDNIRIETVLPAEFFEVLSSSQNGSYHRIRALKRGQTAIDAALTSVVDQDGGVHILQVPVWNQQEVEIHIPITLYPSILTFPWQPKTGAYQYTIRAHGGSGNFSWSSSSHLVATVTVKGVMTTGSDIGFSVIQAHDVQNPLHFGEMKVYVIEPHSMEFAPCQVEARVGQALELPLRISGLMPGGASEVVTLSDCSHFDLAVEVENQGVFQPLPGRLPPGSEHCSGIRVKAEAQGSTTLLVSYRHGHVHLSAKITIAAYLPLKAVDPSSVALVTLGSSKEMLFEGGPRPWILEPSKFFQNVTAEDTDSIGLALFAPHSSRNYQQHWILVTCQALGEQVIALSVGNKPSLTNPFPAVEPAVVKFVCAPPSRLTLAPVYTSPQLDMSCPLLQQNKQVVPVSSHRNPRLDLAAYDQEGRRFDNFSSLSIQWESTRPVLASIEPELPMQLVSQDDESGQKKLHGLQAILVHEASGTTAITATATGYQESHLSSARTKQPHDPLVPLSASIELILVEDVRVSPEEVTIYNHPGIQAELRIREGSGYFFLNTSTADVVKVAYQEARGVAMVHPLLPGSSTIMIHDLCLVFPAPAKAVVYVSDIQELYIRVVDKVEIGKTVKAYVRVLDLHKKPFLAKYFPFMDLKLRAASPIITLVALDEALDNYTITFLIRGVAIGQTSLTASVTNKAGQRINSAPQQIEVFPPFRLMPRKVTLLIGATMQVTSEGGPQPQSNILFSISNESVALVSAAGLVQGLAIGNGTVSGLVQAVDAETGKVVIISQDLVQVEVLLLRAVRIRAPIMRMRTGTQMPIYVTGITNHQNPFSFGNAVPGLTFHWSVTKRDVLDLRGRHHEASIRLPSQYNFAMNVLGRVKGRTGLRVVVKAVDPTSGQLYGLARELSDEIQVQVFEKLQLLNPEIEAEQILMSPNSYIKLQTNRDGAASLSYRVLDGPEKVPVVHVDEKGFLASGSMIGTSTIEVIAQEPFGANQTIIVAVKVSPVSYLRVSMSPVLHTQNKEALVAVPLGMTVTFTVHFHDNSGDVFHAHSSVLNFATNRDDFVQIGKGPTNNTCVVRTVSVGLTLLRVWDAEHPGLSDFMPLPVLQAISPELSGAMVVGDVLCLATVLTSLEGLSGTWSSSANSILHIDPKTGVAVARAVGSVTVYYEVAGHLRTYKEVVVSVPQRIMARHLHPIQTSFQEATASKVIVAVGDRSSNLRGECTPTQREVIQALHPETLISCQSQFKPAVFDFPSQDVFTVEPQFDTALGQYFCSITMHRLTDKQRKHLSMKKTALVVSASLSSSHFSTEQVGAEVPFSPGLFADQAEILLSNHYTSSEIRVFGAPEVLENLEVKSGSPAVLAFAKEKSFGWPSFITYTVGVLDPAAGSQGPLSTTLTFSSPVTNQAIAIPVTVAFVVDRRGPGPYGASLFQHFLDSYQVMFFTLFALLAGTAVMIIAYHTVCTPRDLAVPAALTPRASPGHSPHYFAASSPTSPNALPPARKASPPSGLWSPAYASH
Sequence of UniProt P84157 (P84157 whole entry, looked up): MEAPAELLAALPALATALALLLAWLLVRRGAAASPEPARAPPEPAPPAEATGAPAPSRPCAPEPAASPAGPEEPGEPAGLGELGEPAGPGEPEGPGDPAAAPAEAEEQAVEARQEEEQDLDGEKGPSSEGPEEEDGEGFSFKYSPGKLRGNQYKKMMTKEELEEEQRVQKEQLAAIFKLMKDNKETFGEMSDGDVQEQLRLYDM
Sequence of UniProt Q8NCE2 (Q8NCE2 whole entry, looked up): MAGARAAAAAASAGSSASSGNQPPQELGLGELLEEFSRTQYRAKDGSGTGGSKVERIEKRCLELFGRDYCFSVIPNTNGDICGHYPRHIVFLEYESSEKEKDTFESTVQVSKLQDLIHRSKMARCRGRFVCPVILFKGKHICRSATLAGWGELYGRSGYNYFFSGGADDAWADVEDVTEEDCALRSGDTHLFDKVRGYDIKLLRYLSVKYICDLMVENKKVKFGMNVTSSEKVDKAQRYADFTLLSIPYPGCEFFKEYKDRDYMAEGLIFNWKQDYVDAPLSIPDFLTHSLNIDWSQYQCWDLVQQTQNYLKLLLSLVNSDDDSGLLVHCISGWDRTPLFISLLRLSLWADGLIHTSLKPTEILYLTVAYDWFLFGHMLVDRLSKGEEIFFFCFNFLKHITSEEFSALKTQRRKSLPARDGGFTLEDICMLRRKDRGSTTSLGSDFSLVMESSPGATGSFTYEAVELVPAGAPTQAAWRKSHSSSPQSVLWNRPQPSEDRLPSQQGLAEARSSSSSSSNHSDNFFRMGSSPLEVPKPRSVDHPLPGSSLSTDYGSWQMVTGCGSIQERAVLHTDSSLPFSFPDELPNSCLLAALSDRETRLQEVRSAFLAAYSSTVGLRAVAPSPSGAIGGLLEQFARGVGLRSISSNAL
Sequence of UniProt O43809 (O43809 whole entry, looked up): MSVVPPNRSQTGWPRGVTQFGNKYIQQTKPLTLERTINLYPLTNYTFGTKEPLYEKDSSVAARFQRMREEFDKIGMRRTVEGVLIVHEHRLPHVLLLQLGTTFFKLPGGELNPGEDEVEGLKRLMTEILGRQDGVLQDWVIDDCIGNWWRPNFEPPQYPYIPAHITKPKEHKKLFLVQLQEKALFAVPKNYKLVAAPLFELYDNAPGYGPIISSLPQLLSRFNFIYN
Sequence of UniProt P30419 (P30419 whole entry, looked up): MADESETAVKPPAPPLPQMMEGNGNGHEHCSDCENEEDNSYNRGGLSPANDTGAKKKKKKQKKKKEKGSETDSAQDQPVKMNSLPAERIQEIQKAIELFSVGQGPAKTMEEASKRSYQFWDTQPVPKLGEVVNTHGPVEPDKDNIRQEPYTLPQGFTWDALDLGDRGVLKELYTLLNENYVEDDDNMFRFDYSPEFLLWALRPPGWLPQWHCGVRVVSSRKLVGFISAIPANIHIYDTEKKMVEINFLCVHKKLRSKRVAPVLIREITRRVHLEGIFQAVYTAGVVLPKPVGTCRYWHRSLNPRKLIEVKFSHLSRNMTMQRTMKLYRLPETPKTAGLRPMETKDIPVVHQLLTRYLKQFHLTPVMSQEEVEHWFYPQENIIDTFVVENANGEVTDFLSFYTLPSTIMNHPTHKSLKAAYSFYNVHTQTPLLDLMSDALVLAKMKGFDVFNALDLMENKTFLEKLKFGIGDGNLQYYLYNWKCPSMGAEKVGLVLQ
Sequence of UniProt Q96DE0 (Q96DE0 whole entry, looked up): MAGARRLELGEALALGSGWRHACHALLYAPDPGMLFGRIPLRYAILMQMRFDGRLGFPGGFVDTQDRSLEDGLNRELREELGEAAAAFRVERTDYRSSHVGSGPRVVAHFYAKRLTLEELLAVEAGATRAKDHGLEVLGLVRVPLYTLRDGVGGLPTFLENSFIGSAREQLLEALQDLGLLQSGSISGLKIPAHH
Sequence of UniProt Q96I59 (Q96I59 whole entry, looked up): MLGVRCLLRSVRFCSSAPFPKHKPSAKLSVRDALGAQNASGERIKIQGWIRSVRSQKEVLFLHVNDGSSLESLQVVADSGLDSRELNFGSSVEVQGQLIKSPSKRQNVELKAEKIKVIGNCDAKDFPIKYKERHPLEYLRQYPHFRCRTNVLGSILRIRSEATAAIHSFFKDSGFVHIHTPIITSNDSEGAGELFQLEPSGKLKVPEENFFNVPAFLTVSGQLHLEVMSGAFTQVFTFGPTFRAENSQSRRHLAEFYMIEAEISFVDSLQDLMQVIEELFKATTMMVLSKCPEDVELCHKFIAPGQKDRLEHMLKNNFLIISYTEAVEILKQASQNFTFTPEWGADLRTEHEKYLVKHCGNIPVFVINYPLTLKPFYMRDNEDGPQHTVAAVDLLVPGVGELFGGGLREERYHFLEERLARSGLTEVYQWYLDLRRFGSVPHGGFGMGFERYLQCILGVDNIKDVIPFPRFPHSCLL
Sequence of UniProt P17568 (P17568 whole entry, looked up): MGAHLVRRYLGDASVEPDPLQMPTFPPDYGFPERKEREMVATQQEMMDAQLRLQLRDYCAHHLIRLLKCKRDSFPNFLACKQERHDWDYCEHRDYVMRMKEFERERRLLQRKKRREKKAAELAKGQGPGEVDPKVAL

log2 fold change, inactive:
NUDT16 (UniProt Q96DE0) 0.005
NIBAN1 (UniProt Q9BZQ8) -0.032
NUP210 (UniProt Q8TEM1) -0.053
NMT1 (UniProt P30419) -0.044
MRPS35 (UniProt P82673) -0.054
OPA1 isoform 2 (UniProt O60313) -0.002
NA, A0A096LPI6 0.018
NOL7 (UniProt Q9UMY1) -0.006
MRPS15 (UniProt P82914) -0.054
MXRA7 (UniProt P84157) 0.058
MPP1 (UniProt Q00013) 0.114
MTMR14 (UniProt Q8NCE2) -0.02
MRPS25 (UniProt P82663) 0.058
MMS19 isoform 8 (UniProt Q96T76) 0.026
NUDT21 (UniProt O43809) -0.019

The targets below were run with COc1cccc2cc(-c3nc([C@H]4CC[C@H](C(=O)O)CC4)n4ncnc(N)c34)[nH]c12 in the same assay as above.
Outline: as §1

log2 fold change, inactive:
NDUFB8 (UniProt O95169) 0.06
MRPS12 (UniProt O15235) -0.062
MKNK1 (UniProt Q9BUB5) -0.073
NELFA (UniProt Q9H3P2) 0.017
MRPS2 (UniProt Q9Y399) 0.006
MRPS16 (UniProt Q9Y3D3) -0.011
NOP56 (UniProt O00567) -0.078
MITD1 (UniProt Q8WV92) 0.063
NDUFS7 (UniProt O75251) 0.057
NARS2 (UniProt Q96I59) 0.09
NDUFA6 (UniProt P56556) 0.068
NDUFA9 (UniProt Q16795) 0.014
NMNAT1 (UniProt Q9HAN9) -0.102
NQO1 (UniProt P15559) 0.001
OTULIN (UniProt Q96BN8) -0.045
NDUFB7 (UniProt P17568) 0.002
MUL1 (UniProt Q969V5) -0.08
MSTO1 (UniProt Q9BUK6) 0.025
NSUN2 (UniProt Q08J23) -0.003
MKRN2 (UniProt Q9H000) -0.079
NFE2 (UniProt Q16621) 0.014
MRPS9 (UniProt P82933) 0.016
NCAPH (UniProt Q15003) -0.065
NGLY1 (UniProt Q96IV0) -0.128
NUDT16 (UniProt Q96DE0) 0.112
NIBAN1 (UniProt Q9BZQ8) -0.062
NUP210 (UniProt Q8TEM1) 0.045
NMT1 (UniProt P30419) 0.018
MRPS35 (UniProt P82673) -0.13
OPA1 isoform 2 (UniProt O60313) 0.002
NA, A0A096LPI6 0.074
NOL7 (UniProt Q9UMY1) -0.142
MRPS15 (UniProt P82914) 0.024
MXRA7 (UniProt P84157) 0.067
MPP1 (UniProt Q00013) -0.074
MTMR14 (UniProt Q8NCE2) 0.017
MRPS25 (UniProt P82663) -0.046
MMS19 isoform 8 (UniProt Q96T76) 0.019
NUDT21 (UniProt O43809) 0.031

What follows are targets tested with CS(=O)(=O)CCNCc1ccc(-c2ccc3ncnc(Nc4ccc(OCc5cccc(F)c5)c(Cl)c4)c3c2)o1 [lapatinib] in the same assay as above.
Outline: as §1

log2 fold change, inactive:
NDUFB8 (UniProt O95169) -0.036
MRPS12 (UniProt O15235) 0.082
MKNK1 (UniProt Q9BUB5) 0.015
NELFA (UniProt Q9H3P2) -0.079
MRPS2 (UniProt Q9Y399) 0.071
MRPS16 (UniProt Q9Y3D3) 0.039
NOP56 (UniProt O00567) 0.098
MITD1 (UniProt Q8WV92) 0.004
NDUFS7 (UniProt O75251) 0.015
NARS2 (UniProt Q96I59) -0.031
NDUFA6 (UniProt P56556) 0.097
NDUFA9 (UniProt Q16795) -0.052
NMNAT1 (UniProt Q9HAN9) 0.018
NQO1 (UniProt P15559) -0.017
OTULIN (UniProt Q96BN8) 0.048
NDUFB7 (UniProt P17568) -0.013
MUL1 (UniProt Q969V5) 0.006
MSTO1 (UniProt Q9BUK6) -0.009
NSUN2 (UniProt Q08J23) 0.035
MKRN2 (UniProt Q9H000) -0.027
NFE2 (UniProt Q16621) 0.007
MRPS9 (UniProt P82933) 0.096
NCAPH (UniProt Q15003) -0.021
NGLY1 (UniProt Q96IV0) 0.03
NUDT16 (UniProt Q96DE0) 0.054
NIBAN1 (UniProt Q9BZQ8) -0.015
NUP210 (UniProt Q8TEM1) -0.089
NMT1 (UniProt P30419) 0.03
MRPS35 (UniProt P82673) 0.022
OPA1 isoform 2 (UniProt O60313) 0.024
NA, A0A096LPI6 0.029
NOL7 (UniProt Q9UMY1) 0.169
MRPS15 (UniProt P82914) 0.08
MXRA7 (UniProt P84157) 0
MPP1 (UniProt Q00013) 0.032
MTMR14 (UniProt Q8NCE2) -0.075
MRPS25 (UniProt P82663) 0.08
MMS19 isoform 8 (UniProt Q96T76) -0.021
NUDT21 (UniProt O43809) -0.019
